Inconclusive results are not listed. The source made the active and inactive calls.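 Rule for the calls, unless noted: active = percent response above 42, roughly 3 SD of non-fluorescent test compounds; inactive = the rest.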

The source of these data is PubChem BioAssay.

Experiment [1] in a line: yeast TOR pathway RPL19A-GFP modulators, primary screen, cell-based, S. cerevisiae, multiplex flow cytometry (AID 1862; in the data active = percent of DMSO control GFP below about 86%;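 note: lower values mimic rapamycin by blocking the RPL19A rise seen in DMSO cells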). The settings on record: S. cerevisiae RPL19A-GFP strain, flow cytometry fluorescence, 3 h; at 10 µM; stronger effect = lower value. (In general: Flow cytometry measures light scatter and fluorescence of single cells or particles in a stream.)
Experiment [2] is described as follows: modulators of MEP2-GFP levels in yeast, primary screen, S. cerevisiae, multiplex flow cytometry (AID 1867;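 active = GFP response, as percent of the DMSO control, above the screen-wide mean plus 3 SD, about 139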;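 note: median GFP channel fluorescence of barcode-gated MEP2-GFP cells measured by flow cytometry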). The following applies: S. cerevisiae MEP2-GFP strain, 3 h, at 10 µM, stronger effect = higher value, 100% means same as DMSO wells.
The nature of experiment [3]: modulators of CIT2-GFP expression in yeast, primary screen, S. cerevisiae, GFP fusion, multiplex flow cytometry (AID 1870;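 active = percent response above a set limit, the screen-wide mean plus 3 SD, cut at about 130% in these data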;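 note: barcoded CIT2-GFP strain pooled with four other GFP strains with rapamycin as positive control; median GFP fluorescence per well over plate mean of DMSO wells so 100% = DMSO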). The settings on record: 3 h, at 10 µM, stronger effect = higher value.
Experiment [4] in a line: modulators of LAP4-GFP expression in yeast, primary screen, S. cerevisiae, multiplex flow cytometry (AID 1873;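 active = GFP signal, as percent of the solvent control, above the screen mean plus 3 SD, about 149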). The following applies: 3 h, at 10 µM, stronger effect = higher value.
The nature of experiment [5]: modulators of AGP1-GFP expression in yeast TOR pathway, primary screen, cell-based, multiplex flow cytometry, S. cerevisiae (AID 1887;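 active = GFP signal above the screen-wide mean plus 3 SD, that is over about 124.5% of the solvent control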;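 note: AGP1-GFP fusion strain of S. cerevisiae within a five-strain barcoded multiplex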). The following applies: 3 h, at 10 µM, stronger effect = higher value.
The nature of experiment [6]: inhibitors of CD8+ T cell-vesicle binding, pilot screen, LFA-1/ICAM-1 modulator project, MLPCN validation set, flow cytometry (AID 2523;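 active = response below a set limit, under 55% cells CD8-positive and vesicle-bound, and CD8 cells' 90th-percentile brightness under 279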;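 for vesicle binding response: mean PE anti-B7-1 fluorescence of CD8+ cells relative to row control; 100% = QL9-loaded vesicles with DMSO vehicle in the same plate row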). The settings on record: 2C mouse CD8+ T cells, at 7 µM, stronger effect = lower value; double positive events: measured here: CD8+/vesicle+ event percentage.
Experiment [7] has as its target Integrin beta-1 (Homo sapiens) + Integrin alpha-4 (Homo sapiens) (UniProt P13612+P05556). As to the kind of experiment: inhibition of HUTS-21 binding to VLA-4, pilot screen, VLA-4 allosteric modulator project, U937 cells, HUTS-21 mAb, flow cytometry, validation set (AID 2674;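 active = inhibition above 50%, about 3 SD of the validation set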;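 note: antibody binding induced by the VLA-4 ligand LDV present at three times its Kd; 0% = LDV ligand with antibody and no compound and 100% = antibody without LDV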). The following applies: HUTS-21 LIBS mAb binding, at 6.7 µM, stronger effect = higher value, binding induced by LDV ligand.

Experiment [8] can be described thus: superoxide lowering in aged yeast cells, pilot screen, validation compound set (AID 2706;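 active = superoxide response below 65% of plate, a cut near 3 SD across the whole screen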;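 note: yeast exposed to compound for one week at 30 degrees C before staining; 100% = mean of all compound wells on the same plate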). The following applies: S. cerevisiae aging, superoxide DHE fluorescence; at 10 µM; stronger effect = lower value.
Experiment [9] concerns the target Beta-adrenergic receptor kinase 1 (Homo sapiens) (UniProt P25098). Description: GRK2 binders displacing RNA aptamer, biochemical, validation, human GRK2, bead flow cytometry (AID 488806;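 active = aptamer binding inhibition above 30%, about 3 SD of noise from non-fluorescent compounds; inactive = inhibition at or below 30%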). The settings on record: bead-bound GRK2, FAM-aptamer displacement, at 10 µM, stronger effect = higher value.
In experiment [10] the target is Beta-2 adrenergic receptor (Homo sapiens) (UniProt P07550). As to the kind of experiment: beta2AR agonists driving receptor internalization, pilot screen, cell-based, FAP fluorogen, flow cytometry, validation set (AID 504459).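 Note: agonist-driven loss of surface beta2AR via internalization measured by FAP dye flow cytometry.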 The following applies: Am2.2-beta2AR cells, FAP surface receptor flow cytometry; at 10 µM; stronger effect = higher value.
Chain of Beta-2 adrenergic receptor (Homo sapiens) (P07550 whole entry, looked up): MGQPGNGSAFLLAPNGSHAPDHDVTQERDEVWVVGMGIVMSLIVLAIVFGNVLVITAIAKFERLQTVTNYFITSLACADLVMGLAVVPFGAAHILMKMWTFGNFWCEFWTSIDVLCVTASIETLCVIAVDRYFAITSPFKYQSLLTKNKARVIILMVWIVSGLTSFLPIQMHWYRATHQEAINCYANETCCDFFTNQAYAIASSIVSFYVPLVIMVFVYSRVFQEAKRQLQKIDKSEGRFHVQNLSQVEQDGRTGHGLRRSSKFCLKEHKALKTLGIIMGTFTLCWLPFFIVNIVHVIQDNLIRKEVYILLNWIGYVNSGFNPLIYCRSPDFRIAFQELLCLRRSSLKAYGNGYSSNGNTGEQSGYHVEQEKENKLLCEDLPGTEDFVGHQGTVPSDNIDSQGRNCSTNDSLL
In experiment [11] the target is AP-2 complex subunit beta (Homo sapiens) (UniProt P63010). Description: inhibitors of arrestin peptide binding to AP2, pilot screen, biochemical, validation set, GST-AP2 beads, flow cytometry (AID 504541;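 active = inhibition above 54%, about 3 SD of non-fluorescent compounds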;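 note: AP2 carries R879A mutation and is captured from E. coli lysate; bead-bound FITC arrestin peptide fluorescence measuring arrestin peptide binding to AP2; 0% = DMSO wells and 100% = excess unlabeled arrestin peptide control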). The settings on record: FITC arrestin peptide, at 10 µM, stronger effect = higher value, AP2 beta2 appendage fragment, R879A mutant.
Chain of AP-2 complex subunit beta (Homo sapiens) (P63010 whole entry, looked up, the tested form may be a part, one chain of several): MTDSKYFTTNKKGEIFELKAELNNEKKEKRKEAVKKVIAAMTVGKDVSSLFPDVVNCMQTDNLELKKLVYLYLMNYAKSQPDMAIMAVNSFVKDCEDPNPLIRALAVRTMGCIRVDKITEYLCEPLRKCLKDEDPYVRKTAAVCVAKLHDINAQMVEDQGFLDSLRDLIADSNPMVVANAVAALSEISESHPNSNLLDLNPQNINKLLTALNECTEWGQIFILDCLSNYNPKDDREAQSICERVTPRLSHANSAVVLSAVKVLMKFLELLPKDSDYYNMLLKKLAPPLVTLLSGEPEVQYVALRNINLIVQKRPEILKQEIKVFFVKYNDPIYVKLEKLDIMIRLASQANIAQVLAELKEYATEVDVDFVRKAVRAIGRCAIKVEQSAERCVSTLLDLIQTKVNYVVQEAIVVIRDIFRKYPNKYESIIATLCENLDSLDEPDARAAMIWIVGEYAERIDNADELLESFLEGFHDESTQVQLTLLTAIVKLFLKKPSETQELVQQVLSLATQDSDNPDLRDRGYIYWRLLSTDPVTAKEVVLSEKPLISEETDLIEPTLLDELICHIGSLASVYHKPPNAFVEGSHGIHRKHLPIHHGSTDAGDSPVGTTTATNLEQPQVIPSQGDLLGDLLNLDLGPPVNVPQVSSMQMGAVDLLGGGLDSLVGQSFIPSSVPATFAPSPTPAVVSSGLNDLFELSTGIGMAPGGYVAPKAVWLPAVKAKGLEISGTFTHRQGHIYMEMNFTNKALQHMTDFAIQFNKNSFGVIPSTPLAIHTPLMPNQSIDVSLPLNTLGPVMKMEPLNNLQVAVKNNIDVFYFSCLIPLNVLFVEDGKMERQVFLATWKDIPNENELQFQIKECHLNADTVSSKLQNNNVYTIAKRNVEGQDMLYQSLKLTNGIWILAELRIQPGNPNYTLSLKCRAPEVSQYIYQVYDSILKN
Experiment [12] in a line: yeast V-ATPase proton transport modulators, S. cerevisiae, pHLuorin, HTS validation (AID 504600; in the data active = response above about 15%;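 note: plate controls were DMSO for no effect and reference compound for full effect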). The following applies: S. cerevisiae pHLuorin cytosolic pH, at 10 µM, stronger effect = higher value.
Experiment [13] concerns anti-desmoglein-3 scFv antibody binding to human DSG3. Description: inhibitors of anti-DSG3 scFv binding to DSG3, pilot screen, biochemical, validation compound set, bead-based, flow cytometry (AID 588368;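 active = binding below the plate cutoff, the plate median minus 3 SD, with a reading above zero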;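 note: signal is the median channel fluorescence of bead-bound GFP antibody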). The settings on record: Protein G beads, DSG3-Fc, scFv-GFP binding, at 10 µM, stronger effect = lower value.
Experiment [14] is described as follows: inhibitors of fungal efflux pumps CDR1, CDR2, MDR1, pilot screen, validation compound set, multiplex, phenotypic (AID 588506;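 active = efflux inhibition above 0.42, the validation set average plus 4 SD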;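 note: Nile Red retained in cells so higher fluorescence means more efflux inhibition; 0 = negative control wells and 1 = enniatin B 25 µM full block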). The following applies: S. cerevisiae pump-expressing triplex, Nile Red efflux flow cytometry; at 10 µM; stronger effect = higher value; the pumps come from Candida albicans.
Experiment [15] concerns the target ATP-binding cassette sub-family B member 6 (Homo sapiens) (UniProt Q9NP58). Description: ABCB6 transporter inhibitors, pilot screen, K562-ABCB6 cells, flow cytometry, validation set (AID 588550;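 active = inhibition above the screen-wide mean plus 3 SD, about 51%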;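 note: 0% = DMSO wells and 100% = benzethonium chloride 70 µM positive control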). The following applies: K562-ABCB6 porphyrin accumulation, 1 h, at 10 µM, stronger effect = higher value.
The nature of experiment [16]: promoters of myeloid differentiation in arrested cells, primary screen, cell-based, GFP/MAC1 double positive, flow cytometry, validation set (AID 588685;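 active = differentiation response of at least 50%, scaled between solvent and reference control, from cells with both markers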;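 note: compound exposure lasts four days before antibody staining and flow analysis; 0% = DMSO wells and 100% = 5 µM fulvestrant positive control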). The following applies: ER-HoxA9 marrow cells, stronger effect = higher value, normalized: vehicle 0, fulvestrant 100.

Chain of Beta-adrenergic receptor kinase 1 (Homo sapiens) (P25098 whole entry, looked up): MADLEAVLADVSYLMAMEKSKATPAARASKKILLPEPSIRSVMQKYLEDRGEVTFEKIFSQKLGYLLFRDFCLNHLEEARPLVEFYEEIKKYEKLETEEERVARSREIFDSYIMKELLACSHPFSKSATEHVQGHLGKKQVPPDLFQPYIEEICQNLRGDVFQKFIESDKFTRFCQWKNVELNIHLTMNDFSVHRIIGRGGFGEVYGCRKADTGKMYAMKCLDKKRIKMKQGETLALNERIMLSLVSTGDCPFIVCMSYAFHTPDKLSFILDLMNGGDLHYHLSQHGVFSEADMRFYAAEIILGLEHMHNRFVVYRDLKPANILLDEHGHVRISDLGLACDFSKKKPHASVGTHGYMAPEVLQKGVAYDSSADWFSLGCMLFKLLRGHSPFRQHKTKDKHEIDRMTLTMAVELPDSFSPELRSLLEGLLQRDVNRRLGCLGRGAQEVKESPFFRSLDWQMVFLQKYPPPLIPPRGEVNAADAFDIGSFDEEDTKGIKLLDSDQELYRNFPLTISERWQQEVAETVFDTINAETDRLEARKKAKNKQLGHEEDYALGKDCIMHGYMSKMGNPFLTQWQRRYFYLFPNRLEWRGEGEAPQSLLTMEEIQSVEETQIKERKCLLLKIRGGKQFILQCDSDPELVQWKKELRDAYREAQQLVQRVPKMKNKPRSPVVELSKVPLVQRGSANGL
Chain of Integrin beta-1 (Homo sapiens) + Integrin alpha-4 (Homo sapiens) (P05556 whole entry, looked up): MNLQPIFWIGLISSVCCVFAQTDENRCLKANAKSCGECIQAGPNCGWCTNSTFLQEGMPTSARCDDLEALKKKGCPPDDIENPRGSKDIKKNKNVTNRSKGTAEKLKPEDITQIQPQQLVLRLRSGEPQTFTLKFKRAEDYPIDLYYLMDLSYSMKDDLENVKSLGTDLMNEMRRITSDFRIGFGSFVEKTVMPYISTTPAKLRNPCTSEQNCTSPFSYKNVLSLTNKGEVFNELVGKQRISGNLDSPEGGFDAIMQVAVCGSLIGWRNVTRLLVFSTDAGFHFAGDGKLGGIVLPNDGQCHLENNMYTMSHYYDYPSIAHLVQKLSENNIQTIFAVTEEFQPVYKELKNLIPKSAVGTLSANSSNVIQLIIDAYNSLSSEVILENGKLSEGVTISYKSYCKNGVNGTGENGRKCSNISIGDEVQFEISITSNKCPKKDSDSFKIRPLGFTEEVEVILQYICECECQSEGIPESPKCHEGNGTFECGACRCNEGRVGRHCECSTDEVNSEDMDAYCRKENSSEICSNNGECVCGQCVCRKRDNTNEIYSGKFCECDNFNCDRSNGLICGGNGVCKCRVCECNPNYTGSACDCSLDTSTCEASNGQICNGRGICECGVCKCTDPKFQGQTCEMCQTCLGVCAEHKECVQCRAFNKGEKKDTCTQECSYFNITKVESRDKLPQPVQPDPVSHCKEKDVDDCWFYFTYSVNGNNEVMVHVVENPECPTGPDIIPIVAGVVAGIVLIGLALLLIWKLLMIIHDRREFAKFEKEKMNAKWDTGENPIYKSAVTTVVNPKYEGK
Chain of Integrin beta-1 (Homo sapiens) + Integrin alpha-4 (Homo sapiens) (P13612 whole entry, looked up): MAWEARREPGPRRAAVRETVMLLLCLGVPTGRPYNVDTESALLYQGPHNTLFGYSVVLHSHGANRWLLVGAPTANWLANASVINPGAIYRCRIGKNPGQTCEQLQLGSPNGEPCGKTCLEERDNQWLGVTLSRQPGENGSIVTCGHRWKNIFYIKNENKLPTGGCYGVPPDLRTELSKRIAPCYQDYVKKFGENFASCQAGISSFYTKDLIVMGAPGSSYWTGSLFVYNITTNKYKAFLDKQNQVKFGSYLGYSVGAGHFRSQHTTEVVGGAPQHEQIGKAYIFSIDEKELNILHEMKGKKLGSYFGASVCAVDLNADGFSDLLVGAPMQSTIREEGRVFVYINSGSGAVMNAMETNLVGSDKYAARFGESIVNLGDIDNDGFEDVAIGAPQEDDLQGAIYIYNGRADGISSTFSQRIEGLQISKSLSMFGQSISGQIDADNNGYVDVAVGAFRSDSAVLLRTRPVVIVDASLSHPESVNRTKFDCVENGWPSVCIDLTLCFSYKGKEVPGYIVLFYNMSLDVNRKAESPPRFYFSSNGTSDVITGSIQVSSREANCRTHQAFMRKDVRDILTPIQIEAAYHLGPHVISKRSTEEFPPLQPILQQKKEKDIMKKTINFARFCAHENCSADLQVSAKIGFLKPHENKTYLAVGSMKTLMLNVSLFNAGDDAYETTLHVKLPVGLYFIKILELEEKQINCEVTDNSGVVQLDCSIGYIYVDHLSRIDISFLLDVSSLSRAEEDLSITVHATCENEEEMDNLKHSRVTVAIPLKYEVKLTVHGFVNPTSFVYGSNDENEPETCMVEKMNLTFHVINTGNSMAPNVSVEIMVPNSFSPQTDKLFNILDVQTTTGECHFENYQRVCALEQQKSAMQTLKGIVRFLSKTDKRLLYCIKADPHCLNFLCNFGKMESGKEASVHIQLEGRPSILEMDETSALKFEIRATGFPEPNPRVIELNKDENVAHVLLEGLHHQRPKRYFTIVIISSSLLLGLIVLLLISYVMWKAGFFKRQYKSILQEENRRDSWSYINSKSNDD
Chain of ATP-binding cassette sub-family B member 6 (Homo sapiens) (Q9NP58 whole entry, looked up): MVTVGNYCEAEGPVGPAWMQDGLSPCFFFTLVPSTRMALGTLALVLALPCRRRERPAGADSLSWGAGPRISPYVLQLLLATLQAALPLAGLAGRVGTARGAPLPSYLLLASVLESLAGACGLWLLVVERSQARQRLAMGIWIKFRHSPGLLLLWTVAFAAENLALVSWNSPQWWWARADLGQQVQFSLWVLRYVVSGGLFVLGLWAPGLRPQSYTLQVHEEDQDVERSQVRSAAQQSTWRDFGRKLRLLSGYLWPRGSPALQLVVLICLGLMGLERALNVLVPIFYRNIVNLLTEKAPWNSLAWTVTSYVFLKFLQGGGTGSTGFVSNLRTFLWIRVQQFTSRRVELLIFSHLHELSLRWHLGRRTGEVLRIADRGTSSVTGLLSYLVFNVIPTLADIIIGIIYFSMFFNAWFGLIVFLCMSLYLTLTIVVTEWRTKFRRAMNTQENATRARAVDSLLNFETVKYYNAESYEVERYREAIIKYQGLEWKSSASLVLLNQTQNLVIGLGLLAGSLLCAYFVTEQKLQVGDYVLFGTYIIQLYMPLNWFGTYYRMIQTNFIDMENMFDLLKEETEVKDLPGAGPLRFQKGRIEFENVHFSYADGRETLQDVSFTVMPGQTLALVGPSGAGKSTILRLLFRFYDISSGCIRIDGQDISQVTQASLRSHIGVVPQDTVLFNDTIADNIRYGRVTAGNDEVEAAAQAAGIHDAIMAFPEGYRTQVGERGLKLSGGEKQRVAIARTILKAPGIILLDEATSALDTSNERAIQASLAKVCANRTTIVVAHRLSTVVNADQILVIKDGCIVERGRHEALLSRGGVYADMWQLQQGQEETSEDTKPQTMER

As usually defined, the inhibition is the change of the read-out against control, counted positive when it falls. Consider `COc1ccc2cc([C@H](C)C(=O)O)ccc2c1`, for which, in experiment [1], the percent of DMSO control GFP is 103% (inactive). Also, the figures for the GFP response vs DMSO in experiment [2] and in experiment [4] were 93% (inactive) and 77.7% (inactive), respectively. Besides, the percent response of DMSO control in experiment [3] is 99.6% (inactive). Further, the GFP response, % of DMSO in [5] was 91.7% (inactive). In experiment [6], this compound gave a double positive events of 70.5%. Further, the vesicle binding response in experiment [6] was 222% (inactive). Moreover, the inhibition in experiment [7] is 2.3% (inactive); in experiment [11], -13.8% (inactive); in [15], 6% (inactive). For the same compound, the superoxide response (% of plate) in experiment [8] is 91% (inactive). The aptamer binding inhibition in experiment [9] was 5% (inactive). Moreover, the response is 15.2% (inactive) in experiment [10] and -6.97% (inactive) in experiment [12]. Besides, in experiment [13], the binding (% of control) was 99.3% (inactive). Also, the efflux inhibition (fraction of control) in experiment [14] is 0.08 (inactive). Moreover, the differentiation response in experiment [16] was -12% (inactive).

As to `COc1cc(C2NCCc3c2[nH]c2ccccc32)ccc1OC(C)C` (stereo not given), the percent of DMSO control GFP in experiment [1] is 105% (inactive). For the same compound, the GFP response vs DMSO is 103% (inactive) in experiment [2] and 90.4% (inactive) in [4]. Also, the percent response of DMSO control in [3] is 106% (inactive). For the same compound, the GFP response, % of DMSO in experiment [5] was 104% (inactive). This compound had a double positive events in [6] of 58.1%. The vesicle binding response in experiment [6] is 85.7% (inactive). In addition, the figures for the inhibition in [7], in [11] and in experiment [15] were 5.61% (inactive), 1.29% (inactive) and 9% (inactive), respectively. The superoxide response (% of plate) in experiment [8] was 95.7% (inactive). For the same compound, the aptamer binding inhibition in [9] was 0% (inactive). Besides, the response in experiment [10] is 9.28% (inactive); in experiment [12], 0.8% (inactive). Further, the binding (% of control) in [13] is 104% (inactive). Further, the efflux inhibition (fraction of control) in [14] was 0.08 (inactive). Further, in experiment [16], the differentiation response was -10.4% (inactive).

For the compound `Cc1ccc(N2C(=O)c3ccccc3C2=O)cc1C`, the percent of DMSO control GFP in [1] is 105% (inactive). Also, the GFP response vs DMSO in experiment [2] was 104% (inactive); in experiment [4], 99.1% (inactive). Moreover, the percent response of DMSO control in experiment [3] is 107% (inactive). Also, the GFP response, % of DMSO in [5] was 94.8% (inactive). The double positive events in experiment [6] came to 63.4%. The vesicle binding response in experiment [6] was 121% (inactive). The inhibition in experiment [7] was 6.95% (inactive); in experiment [11], -6.64% (inactive); in [15] it was 0% (inactive). Besides, the superoxide response (% of plate) in experiment [8] is 99.1% (inactive). Besides, the aptamer binding inhibition in experiment [9] is 3% (inactive). Besides, the response in [10] is -0.69% (inactive); in experiment [12] it was 0.36% (inactive). Also, the binding (% of control) in [13] is 101% (inactive). Moreover, the efflux inhibition (fraction of control) in experiment [14] is 0.24 (inactive). In addition, in [16], the differentiation response was -3.11% (inactive).

For the compound `CC1=C/C(=N\N=C2\NC(=O)C(CC(=O)Nc3ccccc3F)S2)CC(C)(C)C1` (stereo not given), the percent of DMSO control GFP in experiment [1] was 94.2% (inactive). In addition, the values for the GFP response vs DMSO in experiment [2] and in experiment [4] were 125% (inactive) and 83.1% (inactive), respectively. Besides, the percent response of DMSO control in experiment [3] is 86% (inactive). Besides, in experiment [5], the GFP response, % of DMSO was 95.2% (inactive). Besides, the double positive events in [6] turned out to be 58%. For the same compound, the vesicle binding response in experiment [6] was 104% (inactive). The inhibition in experiment [7] was 12.3% (inactive); in experiment [11], -7.65% (inactive); in [15], 11% (inactive). Further, the superoxide response (% of plate) in [8] was 96.1% (inactive). Also, in experiment [9], the aptamer binding inhibition is 8% (inactive). Besides, the response in experiment [10] is -1.66% (inactive); in experiment [12] it was 1.96% (inactive). In addition, the binding (% of control) in experiment [13] is 102% (inactive). In addition, the efflux inhibition (fraction of control) in experiment [14] was -0.2 (inactive). Also, the differentiation response in [16] is 4.09% (inactive).

Consider `COc1ccc(C2OC[C@H]3O[C@H](O)[C@H](NC(C)=O)[C@@H](O)[C@@H]3O2)cc1` (stereo not given in full), for which, in experiment [1], the percent of DMSO control GFP was 99.8% (inactive). Besides, the results for the GFP response vs DMSO in experiment [2] and in [4] were 106% (inactive) and 95.9% (inactive), respectively. The percent response of DMSO control in experiment [3] was 97.6% (inactive). The GFP response, % of DMSO in experiment [5] is 97.5% (inactive). The compound also registered a double positive events in experiment [6] of 76.5%. Moreover, the vesicle binding response in [6] was 135% (inactive). Further, the inhibition in [7] was 6.95% (inactive); in experiment [11], 6.9% (inactive); in experiment [15] it was 12% (inactive). In addition, in experiment [8], the superoxide response (% of plate) is 98.6% (inactive). In addition, in [9], the aptamer binding inhibition is 0% (inactive). Besides, the response is 8.93% (inactive) in [10] and 4.88% (inactive) in experiment [12]. Besides, the binding (% of control) in [13] was 95.3% (inactive). The efflux inhibition (fraction of control) in experiment [14] is -0.04 (inactive). In addition, in [16], the differentiation response was -4.57% (inactive).
